Consider seven compounds from PubChem BioAssay (Tox21).

Test [1] in a line: Nuclear factor erythroid 2-related factor 2/antioxidant responsive element (Nrf2/ARE) small molecule agonists: luciferase reporter gene qHTS assay in human keratinocytes (AID 1919969; further: nearly all actives have a fitted effect of over 35% in size; further: potency means the concentration at half of the fitted maximal effect). (A reporter such as luciferase makes a cellular process visible.)
Test [2] addresses KiSS-1 receptor (Homo sapiens) (UniProt Q969F8). As to the kind of experiment: Human kisspeptin (KISS1R) small molecule agonists, calcium flux assay in KISS1R-HEK293 cells (AID 1920064; active means well fitted activation curve with a large enough effect in the repeat runs). The method, boiled down: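 Cell line: HEK293, stable human KISS1R. Dye loading 1 h at 37 C after 18 h culture. Read: kinetic fluorescence, 480/540 nm, 3 min at 1 s intervals.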
Test [3] can be described thus: p53 small molecule agonists, cell-based qHTS assay with human liver microsomes (AID 1963577). The essentials:
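Fluorescence of the beta-lactamase reporter in p53RE-bla cells, detected with LiveBLAzer substrate (2 h, room temperature, dark), served as the read-out after 16 h compound exposure at 37 C with human liver microsomes and NADPH, each 0.5 mg/mL final.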
(Quantitative high-throughput screening tests each substance at several concentrations.)

The nature of test [4]: p53 small molecule agonists, cell-based qHTS assay with rat liver microsomes (AID 1963578). The essentials:
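Cells carrying a p53 response element–beta-lactamase reporter were plated and rested 5 h, then dosed with compound in DMSO plus rat liver microsomes and NADPH, each at 0.5 mg/mL final. After 16 h at 37 C, LiveBLAzer substrate was added for 2 h.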

Test [5] in a line: p53 small molecule agonists, cell-based qHTS assay with human liver microsomes: qHTS cell viability counter screen (AID 1963579). Further: nearly all actives have a fitted effect of over 45% in size. Further: potency means the concentration at half of the fitted maximal effect. The essentials:
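Cytotoxicity counter screen: p53RE-bla, 4,000 cells/well; 5 h settle, 37 C/5% CO2; cpd + HLM 0.5 mg/mL + NADPH 0.5 mg/mL (final); 16 h, 37 C; CellTiter-Glo, 30 min RT, luminescence.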

A short description of test [6]: p53 small molecule agonists, cell-based qHTS assay with rat liver microsomes: qHTS cell viability counter screen (AID 1963580). Further: nearly all actives have a fitted effect of over 45% in size. The method, boiled down: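 After the beta-lactamase ratio was read, CellTiter-Glo was added to the same wells and luminescence measured at 30 min; cells had been treated 16 h at 37 C with compounds, rat liver microsomes and NADPH (0.5 mg/mL final each).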

Test [7] can be described thus: p53 small molecule agonists, cell-based qHTS assay: qHTS cell viability counter screen (AID 1963581). Further: nearly all actives have a fitted effect of over 45% in size. The essentials:
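ATP content measured by luminescence in HCT-116 p53RE-bla cells treated 16 h at 37 C, same wells as the reporter screen.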

Test [8] can be described thus: p53 small molecule agonists, cell-based qHTS assay (AID 1963582; active means well fitted activation curve with a large enough effect in the signal ratio in the repeat runs, not every such curve was filed as active; the % refers to the signal ratio). The method, boiled down: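 16 h compound exposure (37 C) of p53 response element–bla cells, preceded by 5 h recovery at 37 C/5% CO2; read-out via LiveBLAzer B/G FRET substrate, 2 h RT, fluorescence intensity.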
Test [9] deals with 5-hydroxytryptamine receptor 2A (Homo sapiens) (UniProt P28223). As to the kind of experiment: 5-hydroxytryptamine receptor 2A (HTR2A) small molecule antagonists, cell-based qHTS assay (AID 1963586). Further: nearly all actives have a fitted effect of over 45% in size. Further: potency means the concentration at half of the fitted maximal effect. The essentials:
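CHO cells stably expressing human HTR2A were plated for 18 h at 37 C, then loaded with calcium dye for 1 h. Compounds were preincubated 5 min at room temperature before DOI (4 nM solution) was added. Kinetic fluorescence was read for 3 min.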

The target is the same in test [10]. The experiment in a line: 5-hydroxytryptamine receptor 2A (HTR2A) small molecule agonists, cell-based qHTS assay (AID 1963587). Further: nearly all actives have a fitted effect of over 30% in size. The essentials:
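CHO cells stably expressing human HTR2A, plated 18 h, loaded with calcium dye 1 h at 37 C. Agonist mode: compounds added and intracellular calcium fluorescence recorded kinetically for 2 min at 1 sec intervals.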

Test [11] deals with Muscarinic acetylcholine receptor M1 (Homo sapiens) (UniProt P11229). The experiment in a line: Cholinergic receptor muscarinic 1 (CHRM1) small molecule antagonists, cell-based qHTS assay (AID 1963588). Further: nearly all actives have a fitted effect of over 40% in size. Further: potency means the concentration at half of the fitted maximal effect. The method, boiled down: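 Compounds were tested at 15 concentrations in three independent runs. Dye-loaded CHRM1-CHO cells were exposed 5 min at room temperature before stimulation by acetylcholine added at 50nM. Intracellular calcium was read kinetically on FDSS for 3 min.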
Chain of Muscarinic acetylcholine receptor M1 (Homo sapiens) (P11229 whole entry, looked up): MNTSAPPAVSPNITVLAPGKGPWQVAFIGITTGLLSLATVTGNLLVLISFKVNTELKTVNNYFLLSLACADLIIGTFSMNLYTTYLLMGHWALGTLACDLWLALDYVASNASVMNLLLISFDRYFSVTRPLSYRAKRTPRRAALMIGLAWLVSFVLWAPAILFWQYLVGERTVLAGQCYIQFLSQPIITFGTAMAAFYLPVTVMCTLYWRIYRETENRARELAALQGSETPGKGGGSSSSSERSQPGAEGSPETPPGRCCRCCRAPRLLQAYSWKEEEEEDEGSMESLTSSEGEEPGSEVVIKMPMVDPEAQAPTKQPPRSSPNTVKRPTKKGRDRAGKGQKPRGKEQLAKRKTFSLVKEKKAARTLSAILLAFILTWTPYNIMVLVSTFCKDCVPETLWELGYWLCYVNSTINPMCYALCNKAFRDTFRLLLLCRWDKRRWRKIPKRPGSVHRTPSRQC

Test [12] in a line: cAMP Responsive Elements (CRE) small molecule agonists, cell-based qHTS assay (AID 1963590). The method, boiled down:
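HEK 293T cells stably bearing CRE-bla were plated at 2,000 cells per well and rested 18 h. Compounds, positive controls or DMSO were added for 3 h at 37 C. LiveBLAzer B/G substrate was then loaded for 2 h at room temperature.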

Test [13] is described as follows: cAMP Responsive Elements (CRE) small molecule antagonists, cell-based qHTS assay (AID 1963591; active means well fitted inhibition curve with a large enough effect in the signal ratio in the repeat runs, not every such curve was filed as active; the % refers to the signal ratio). The method, boiled down: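 First, CRE-bla HEK293T cells settled 18 h at 37 C. Next, compound and 0.25 uM final NKH477 were applied for 3 h. Last, LiveBLAzer B/G substrate was loaded for 2 h at room temperature.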
The target in test [14] is Beta-2 adrenergic receptor (Homo sapiens) (UniProt P07550). As to the kind of experiment: Adrenergic beta2 receptor (ADRB2) small molecule antagonists, cell-based qHTS assay (AID 1963592). Further: series mostly up to about 92 µM; nearly all actives have a fitted effect of over 50% in size. The essentials: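 Assay format: CHO-ADRB2 cells, 18-20hr seeding at 37C/5% CO2, then compound plus 1nM isoproterenol agonist mix for 0.5hr RT. Homogeneous time-resolved fluorescence cAMP detection after 1hr, expressed as 665/615 nm ratio.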
Chain of Beta-2 adrenergic receptor (Homo sapiens) (P07550 whole entry, looked up): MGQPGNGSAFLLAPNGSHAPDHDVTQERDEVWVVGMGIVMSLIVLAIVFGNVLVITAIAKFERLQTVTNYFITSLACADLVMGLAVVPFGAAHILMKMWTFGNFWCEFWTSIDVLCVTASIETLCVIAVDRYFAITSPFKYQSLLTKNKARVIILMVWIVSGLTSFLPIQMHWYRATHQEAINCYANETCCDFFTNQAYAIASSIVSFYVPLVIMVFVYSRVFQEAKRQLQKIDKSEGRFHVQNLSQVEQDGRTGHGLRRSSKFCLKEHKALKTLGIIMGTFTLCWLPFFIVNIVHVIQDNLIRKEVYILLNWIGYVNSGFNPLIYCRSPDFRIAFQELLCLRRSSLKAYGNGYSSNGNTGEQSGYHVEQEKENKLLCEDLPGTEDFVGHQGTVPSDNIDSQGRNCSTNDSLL

Test [15] has as its target D(2) dopamine receptor (Homo sapiens) (UniProt P14416). As to the kind of experiment: Dopamine D2 receptor (DRD2) small molecule agonists, cell-based qHTS assay (AID 1963594). Further: nearly all actives have a fitted effect of over 35% in size. The essentials: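 HEK293 cells stably expressing human DRD2, pre-treated with PDE inhibitor Ro20-1724 (0.1 mM final) and compound 10 min at room temperature, then stimulated with NKH477 (200nM […]) for 30 min. cAMP read by HTRF (665/620 nm).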

Test [16] has the same target. As to the kind of experiment: Dopamine D2 receptor (DRD2) small molecule antagonists, cell-based qHTS assay (AID 1963595; active means well fitted inhibition curve with a large enough effect in the signal ratio in the repeat runs, with a control signal flat; the % refers to the signal ratio; further: potency means the concentration at half of the fitted maximal effect). The method, boiled down:
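Stable D2 receptor HEK293 line, 24 h after seeding. Compound preincubated 10 min, then quinpirole (12 nM) with forskolin analogue NKH477 (200 nM), 30 min, room temperature. Detection by time-resolved FRET of cAMP.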

Test [17] can be described thus: G protein-coupled receptor (GPCR) small molecule agonists, calcium flux assay: HEK293 wild type cell line counter screen (AID 1920065). The essentials: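 Tox21 10K compounds, 15 concentrations each in triplicate, pin-transferred in DMSO onto dye-loaded cells; kinetic read at 480/540 nm for 3 min, 1 s intervals.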
Test [18] deals with Muscarinic acetylcholine receptor M1 (Homo sapiens) (UniProt P11229). As to the kind of experiment: Cholinergic receptor muscarinic 1 (CHRM1) small molecule agonists, cell-based qHTS assay (AID 1963589). Further: nearly all actives have a fitted effect of over 35% in size. The method, boiled down:
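Homogeneous fluorescence calcium flux, agonist mode. Human M1-expressing CHO cells; compound dosed at 15 concentrations, three independent runs; signal sampled every 1 sec.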

The target of test [19] is Gonadotropin-releasing hormone receptor (Homo sapiens) (UniProt P30968). As to the kind of experiment: Human gonadotropin-releasing hormone receptor (GnRHR) small molecule agonists, calcium flux assay in GnRHR-HEK293 cells (AID 1920063). Further: nearly all actives have a fitted effect of over 35% in size. The essentials:
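Compounds dissolved in DMSO are pin-transferred onto dye-loaded GnRHR-HEK293 cells, which were seeded 18 h before at 37 C/5% CO2. Calcium signal is read as fluorescence intensity at 1 s intervals for 3 min.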
A general note: A change in cytosolic calcium serves as a functional read-out for many receptors and channels.

In test [20] the target is Beta-2 adrenergic receptor (Homo sapiens) (UniProt P07550). As to the kind of experiment: Adrenergic beta2 receptor (ADRB2) small molecule agonists, cell-based qHTS assay (AID 1963593).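 Further: CHO cells stably overexpressing human ADRB2.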 The essentials:
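CHO cells stably over-expressing ADRB2 were plated overnight at 37C, then dosed with compounds plus a stimulation mix containing 100uM IBMX and 25uM Ro-20-1724 for 0.5hr at room temperature. cAMP was measured by HTRF competition, 1hr.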

Molecules are shown by their SMILES. Values without a mark were called inactive. Inconclusive results are not listed. Activity calls are given as the source filed them. Unless noted, the call rests on the fitted dose curve.

Chain of D(2) dopamine receptor (Homo sapiens) (P14416 whole entry, looked up): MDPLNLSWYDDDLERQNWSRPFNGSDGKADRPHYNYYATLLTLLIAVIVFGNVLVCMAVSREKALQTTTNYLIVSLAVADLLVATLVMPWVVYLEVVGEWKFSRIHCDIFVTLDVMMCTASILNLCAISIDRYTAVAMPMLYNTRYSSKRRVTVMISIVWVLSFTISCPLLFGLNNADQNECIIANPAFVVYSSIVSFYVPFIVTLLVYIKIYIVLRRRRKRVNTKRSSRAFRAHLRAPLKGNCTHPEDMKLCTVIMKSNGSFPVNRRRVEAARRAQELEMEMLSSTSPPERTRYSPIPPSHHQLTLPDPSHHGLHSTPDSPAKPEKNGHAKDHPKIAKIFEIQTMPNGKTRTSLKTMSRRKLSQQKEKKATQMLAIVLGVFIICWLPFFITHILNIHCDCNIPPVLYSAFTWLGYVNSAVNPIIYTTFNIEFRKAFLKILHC
Chain of KiSS-1 receptor (Homo sapiens) (Q969F8 whole entry, looked up): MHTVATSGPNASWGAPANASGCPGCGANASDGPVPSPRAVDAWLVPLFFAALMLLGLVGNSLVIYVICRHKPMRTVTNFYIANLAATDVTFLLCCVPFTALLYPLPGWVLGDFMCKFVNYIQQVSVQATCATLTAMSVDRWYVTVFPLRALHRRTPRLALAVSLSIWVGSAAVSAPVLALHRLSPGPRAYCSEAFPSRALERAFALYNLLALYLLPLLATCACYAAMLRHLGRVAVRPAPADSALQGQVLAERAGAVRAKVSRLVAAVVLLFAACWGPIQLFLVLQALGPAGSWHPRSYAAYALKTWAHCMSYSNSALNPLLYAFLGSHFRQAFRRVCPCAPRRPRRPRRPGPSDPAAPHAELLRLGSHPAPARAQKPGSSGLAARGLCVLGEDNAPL
Chain of 5-hydroxytryptamine receptor 2A (Homo sapiens) (P28223 whole entry, looked up): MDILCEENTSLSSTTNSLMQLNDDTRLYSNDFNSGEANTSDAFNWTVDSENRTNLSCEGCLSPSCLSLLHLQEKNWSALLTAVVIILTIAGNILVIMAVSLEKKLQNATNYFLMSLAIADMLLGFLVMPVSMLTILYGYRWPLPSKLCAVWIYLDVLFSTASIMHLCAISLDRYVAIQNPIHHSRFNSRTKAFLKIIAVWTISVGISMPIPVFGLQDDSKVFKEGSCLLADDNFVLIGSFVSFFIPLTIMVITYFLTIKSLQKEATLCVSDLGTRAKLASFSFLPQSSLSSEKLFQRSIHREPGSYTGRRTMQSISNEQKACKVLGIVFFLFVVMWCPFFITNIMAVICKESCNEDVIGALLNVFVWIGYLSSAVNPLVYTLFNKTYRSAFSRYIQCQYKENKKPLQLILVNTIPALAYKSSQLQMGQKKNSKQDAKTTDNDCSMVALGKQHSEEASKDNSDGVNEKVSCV
Chain of Gonadotropin-releasing hormone receptor (Homo sapiens) (P30968 whole entry, looked up): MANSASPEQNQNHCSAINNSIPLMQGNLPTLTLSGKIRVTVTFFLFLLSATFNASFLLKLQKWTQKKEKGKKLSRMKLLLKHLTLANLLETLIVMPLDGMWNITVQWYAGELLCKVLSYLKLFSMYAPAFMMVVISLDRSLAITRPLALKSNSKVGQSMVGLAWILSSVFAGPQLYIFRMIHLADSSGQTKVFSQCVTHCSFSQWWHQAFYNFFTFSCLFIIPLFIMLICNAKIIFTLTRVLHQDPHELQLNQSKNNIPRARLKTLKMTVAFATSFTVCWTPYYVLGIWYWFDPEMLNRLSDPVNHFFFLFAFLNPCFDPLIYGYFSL

Consider `CCC(Cl)C(Cl)C(Cl)CC(Cl)C(Cl)C(C)Cl` (configuration not stated), for which the Potency in [1] was 48.6 µM (active). For the same compound, the Potency entry in [2], in test [3], in test [4], in test [5], in [6] and in test [7] was “inactive” each time. For the same compound, the Potency result in test [8], in test [9], in test [10], in test [11], in test [12] and in test [13] was “inactive” each time. Besides, the Potency entry in test [14], in [15] and in [16] was “inactive” in each case.
On to `Oc1cc(Cl)cc(Cl)c1Cl`, for which the Potency in [1] was 49.7 µM (active); in [5], 29.6 µM (active). In addition, the Potency entry in [2], in test [17], in test [7], in test [10], in test [11] and in [18] was “inactive” each time. Further, the Potency entry in test [14], in [15] and in test [16] was “inactive” in each case.
In the case of `CCCCNC(=S)NCCCC`, the Potency result in test [19], in [2], in test [17], in test [3], in [4] and in [5] was “inactive” each time. In addition, the Potency result in test [6], in test [7], in [8], in [9], in test [10] and in test [11] was “inactive” throughout. Further, the Potency result in [18], in [12], in test [14] and in test [16] was “inactive” throughout.
Take `CN1CCCN(C(c2ccccc2)c2ccc(Cl)cc2)CC1` (configuration not stated): the Potency result in test [1], in [17], in [3], in [4], in test [5] and in test [6] was “inactive” throughout. Moreover, the Potency entry in [10], in test [18], in test [12], in test [13], in test [20] and in [15] was “inactive” throughout. The Potency in test [11] was 0.0231 µM (active); in [16] it was 26.6 µM (active).
As to `OCCN1CCN(CC/C=C2/c3ccccc3Sc3ccc(C(F)(F)F)cc32)CC1`, the Potency entry in test [1], in [2], in [3], in [4], in test [5] and in test [6] was “inactive” throughout. Moreover, the Potency entry in test [7], in test [8] and in test [18] was “inactive” in each case. Also, the Potency in test [9] is 0.13 µM (active); in test [11], 3.65 µM (active); in test [16] it was 0.168 µM (active).
For the compound `CC(C)=CCNc1ncnc2c1ncn2[C@@H]1O[C@H](CO)[C@@H](O)[C@H]1O`, the results for the Potency in test [1] and in test [16] were 7.5 µM (active) and 9.44 µM (active), respectively. For the same compound, the Potency entry in test [2], in test [5], in test [6], in test [9], in test [10] and in test [11] was “inactive” throughout. For the same compound, the Potency entry in test [14] was “inactive”.
For `CC(=O)OC(C)OC(=O)C(C)c1ccc(-c2ccccc2)c(F)c1` (configuration not stated), the Potency result in test [1], in test [2], in test [17], in [4], in [6] and in [7] was “inactive” each time. For the same compound, the Potency entry in test [9], in test [10], in test [11], in test [18], in test [14] and in test [20] was “inactive” throughout. The Potency result in test [15] and in test [16] was “inactive” each time.
